From the supplement of paper PMC11417369
± gives the standard deviation of the averaged measurements. In all, about 25,000 sequences were measured (“ln(normalized median fluorescence intensity)”: median about 10, highest 2% from about 12 on). For the sample, the highest values were picked, then their nearest neighbours and some sequences at random.

Tested on: PfAP2-G AP2 domain (GST-tagged)
Experiment: gcPBM binding intensity (ln(normalized median fluorescence intensity)); higher = stronger DNA binding
Summary of the method: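 The highest Masliner-normalised natural-log median intensity across replicate spots of either probe orientation is reported as binding intensity. GST-tagged P. falciparum DNA-binding domains expressed in E. coli were applied for 1 h to an Agilent 4 × 180k array of primer-extended double-stranded 36-bp intergenic genomic probes plus negative controls, and bound protein was detected with Alexa488 anti-GST antibody and scanned at 488 nm.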

| Sequence | gcPBM binding intensity (ln) |
| --- | --- |
| TTATGCATAAAAGGTGGTACTCCGTATATACATTCT [XGTACX_site4354] | 11.4 ± 0.65 |
| AAAAAAAAAAAAAAAAGTACATATATATATTTATAT [XGTACX_site5893] | 11.7 ± 1 |
| AATAAAAATAGGAAATGTACACATATATATATATAT [XGTACX_site1853] | 11.2 ± 0.59 |
| ACATAAATAATAAAAACACACATATGTACAGATATA [CACACA_site5112] | 11.1 ± 0.59 |
| CCCCCCCACGAACACACACACATACATACCACATAT [CACACA_site7149] | 12 ± 1 |
| TGGCACTAAAAAAATAAACACACAGATTTATATAAT [CACACA_site8386] | 9.81 ± 0.18 |
| ATTTATTTCAATAAACTTCTTTTCTTTAACAATTAC [CACACA_negctrl_site1222] | 9.845 ± 0.035 |
| ATATGTTACTTTACATAAAGAAGAAGAAGAAGAAAA [CACACA_negctrl_site985] | 9.805 ± 0.064 |
| TTTTTTATTACTTTGTGTACTTACACAGAACCTTAT [XGTACX_site6038] | 11.5 ± 0.88 |
| TAGATATATAATTTGCGTACACAAATAATATATTTT [XGTACX_site6397] | 11.4 ± 0.97 |
| CTTTAAAACCGGTACTGTACACATAGTATTATTATC [XGTACX_site2602] | 11.6 ± 0.8 |
| AACACCAATTCATATGCACACACATCTGCATATTAT [CACACA_site8523] | 10.12 ± 0.078 |
| GAGGTCTTTTTTAATGTGCACATATATATATATATA | 10.7 ± 0.51 |
| TTATATTTTTTAATTACACACAATTTTTATAAATAT [CACACA_site4148] | 9.985 ± 0.021 |
| ATTATAACACCTCCCCCCCTTTTTTTATGAAGACCA [CACACA_negctrl_site1043] | 11.8 ± 0.86 |
| ATATACATATAGGATGCACACATAATTCAAATACAA [CACACA_site8120] | 10.1 ± 0.22 |
| ATAGAATAATATTGTAGTACTAAAAATATTCATTTT [XGTACX_site6447] | 11.4 ± 0.92 |
| AAAAAAATTAAATGGGGTACAATAAGGGTCAAATAT [XGTACX_site8669] | 11.6 ± 0.93 |
| CACAGACACCCATACACACACATACCCATATATATA [CACACA_site5023] | 10.4 ± 0.26 |
| AACGATATCTGTACTACACACATTATGTCATCCTAT [CACACA_site5374] | 11.8 ± 1.1 |
| TGTATATACATAAAGTGTACGTATATTTATATATAT [XGTACX_site4320] | 11.6 ± 0.98 |
| TCTTGTTTATCAACAGCACACACAACAACAACAACA [CACACA_site8046] | 10.1 ± 0.23 |
| TAAAAGAAATAATATACACACATATATAAAAATAAA [CACACA_site1329] | 9.87 ± 0.085 |

| Sequence | gcPBM binding intensity (ln) |
| --- | --- |
| TGGTTAATATGTGAAAGTACATATTATATTAAAATG [XGTACX_site2636] | 11.1 ± 0.58 |
| ATATTTTTGTTCAGGAGTACAGTTCAAGATGAAAAT [XGTACX_site4178] | 11.6 ± 0.99 |
| AAAAAAGAACGCATAGTGCATATCTAAAAGATTTTT | 9.85 ± 0.014 |
| ATGGATAATAATAAGTGTACACATATATTTAGAAGA [XGTACX_site244] | 11.8 ± 0.86 |
| TAATATTTTTTGTGTACACATATATATATATATATA [CACACA_site5504] | 11.7 ± 0.88 |
| TTTATTGAACGTACACATATATATATGTATATATTT [TGCATGCA_negctrl_site141] | 11.3 ± 0.88 |
| ATGTGATATAAGTACACACACATATGTATTTATAAC [CACACA_site6942] | 11.5 ± 0.8 |
| ATGGACTTTTATAGTTGTACATACTATGAGAACTTT [XGTACX_site2800] | 11.7 ± 0.85 |
| ACCCATTGCTCACGTGCACACATAGAAAAATAATTC [CACACA_site4389] | 10.8 ± 0.58 |
| ATATAAATAAATATATGTACACACACAAATATATAC [XGTACX_site3950] | 11.4 ± 0.73 |
| AAAAATTTAAGTGGGGGTACATTTTTTTAACACCTT [XGTACX_site1093] | 11.6 ± 0.66 |
| TTAACCACTAAAAGTACACACATATATACATATATA [CACACA_site3912] | 11.4 ± 0.92 |
| AAATGTTAATAAAGGTGTACACAAAATAAAAAAAAT [XGTACX_site463] | 11.7 ± 0.71 |
| AATAAAATAATAGGCACACATATATATATATATTAT [CACACA_site273] | 10.1 ± 0.26 |
| TATATCTGTAAATGCACACATATGTGGATATACTTA [CACACA_site5013] | 10.1 |
| ATAAAACAAATGAGTACACACACATAAAAATTGAAA [CACACA_site7949] | 11.6 ± 1.2 |
| AAAAACGAAAAAAATACACACCTGAAAAGATATGTA [CACACA_site4644] | 9.72 ± 0.16 |
| ATATGTTTTAAGTGTACACATATAATGTATTTTGTT [CACACA_site4929] | 11.6 ± 0.9 |
| TATACAATATATTTTGGTACACAAACAAAAAAATAT [XGTACX_site2522] | 11.2 ± 0.82 |
| AATAAATATAGGTACACACACAAATATGTACATATC [CACACA_site6976] | 11.7 ± 0.92 |
| AATAATAACTGTAGGTGTACGTAAAAAAAAAATTAT [XGTACX_site3133] | 11.7 ± 0.96 |
| TATACATATAAATTGTGTACACATATATATATATTT [XGTACX_site7875] | 11.6 ± 0.92 |
| AAAAAAAAAAGAAAAAGTACATACATACATATATAT [XGTACX_site6405] | 11.3 ± 0.83 |

| Sequence | gcPBM binding intensity (ln) |
| --- | --- |
| CATACATTTAAAAAGTGTACGTATATGAAAAAAGGA [XGTACX_site6512] | 11.7 ± 1.1 |
| ATAACTTTATTTTCCTGTACACACATTTGACATATT [XGTACX_site7192] | 11.4 ± 0.73 |
| TACACATACAGACATACACACATACACATATACACA [CACACA_site6918] | 10.2 ± 0.23 |
| TACATATTTTTTATGTGTACATATTTTTTATGTGTA [XGTACX_site443] | 11.4 ± 0.76 |
| CATATTTTGAACTTCACACATATATATATATATATA [CACACA_site4228] | 10.3 ± 0.54 |
| TATTAAAAGGTGAGTACACACATATATGTGTATATA [CACACA_site7070] | 11.4 ± 0.83 |
| TTATTTATTTAGTAGTGTACTTTTTATATTTATAAT [XGTACX_site5978] | 11.6 ± 0.99 |
| ATGTCTATATATTAAGGTACACATATATGCTATTCA [XGTACX_site6008] | 11.1 ± 0.57 |
| AGTTTGATTTTTTCTTATAATATATTATTATATATT [CACACA_negctrl_site376] | 9.975 ± 0.021 |
| TGGTGTTTTTTTTAATGTACTTATAAAATAATACAT [XGTACX_site6574] | 11.4 ± 0.83 |
| TATTTATACATACGTACACACAAATATTAAAATATA [CACACA_site7004] | 11.5 ± 0.96 |
| TATTTTATATGATAGGTGCATTTTTTTTTTTTTTTT [GTGCAC_site9757] | 10.4 ± 0.48 |
| ATGACATATAAATATACACACATACGTAAGTATATT [CACACA_site5058] | 9.96 ± 0.11 |
| ATATATTTATATAGGTGTACATATTTTGCTATTCAA [XGTACX_site5199] | 11.6 ± 0.77 |
| GGAAAATGAAAACAAGGTACACATAAGAACAAACAA [XGTACX_site1221] | 11.4 ± 0.87 |
| GGATGATTAAGGGGGACACACGTTTATATATTTATA [CACACA_site4342] | 11.7 ± 0.9 |
| TAAGGTTCATTAAAGTGTACACATAAATACCGTAAC [XGTACX_site8212] | 11.6 ± 0.95 |
| AAAACTATATTAATGTGTACACATCAAAATATTAAT [XGTACX_site6767] | 11.6 ± 0.84 |
| AAAAAAAAAAAAAGTACACACATACAGATAAATATA [CACACA_site5067] | 11.6 ± 1 |
| TTTATTTATATTTATACACACAAACATAATACTACT [CACACA_site7039] | 10.3 ± 0.28 |
| CGGATCTATAAGTGTACACAATCTAGCGAAAAGTTT [CACACA_site4932] | 11.6 ± 1 |
| CAAAAATTACCCTTGTGTACACATATATTATATGTA [XGTACX_site1124] | 11.6 ± 0.91 |
| TTTATTTTGTAGTGTACACATATATATATATATATA [CACACA_site5843] | 11.7 ± 0.96 |

| Sequence | gcPBM binding intensity (ln) |
| --- | --- |
| ATATATATGGATGGACGTACGTATGTATGTAATTTC [XGTACX_site4135] | 11.3 ± 0.64 |
| CCAATGAGGATATATACACACATACATTAAAAAAAT [CACACA_site5090] | 10 ± 0.17 |
| TGCTCTAATTTATATACACACAAATATGTACACATA [CACACA_site7845] | 11.7 ± 1.2 |
| TTATGTACAATTTCTTCTTTCTTTTTTCCTAAAGAC [CACACA_negctrl_site1193] | 11.1 ± 0.57 |
| ATAAATATACCAATCGGTACACATTTATACAAACAA [XGTACX_site7484] | 11 ± 0.64 |
| CACAAACACCCAAACACACACACACCGACATACATA [CACACA_site4410] | 10.2 ± 0.27 |
| ACATCATATTAAGAAAGTACAAAAAGAGAACATATA [XGTACX_site1268] | 11 ± 0.4 |
| TATATAATATTACGTTGTACACTTTAATCTCCCTTC [XGTACX_site5577] | 11.1 ± 0.7 |
| CATATGCGTCTTGCCTTGCACACTTTTATGAAAAAA [CACACA_site2055] | 10.4 ± 0.26 |
| AAAAAAAAAAAATGTGCACACGCGTACAGACAAAAA [CACACA_site2005] | 11.8 ± 0.99 |
| TAAAATATATTTTTCTGTACACAAAAATATATTAAA [XGTACX_site2813] | 11.5 ± 0.96 |
| TATATATATATGTGCACACATAATAAAAAAAAAAAT [CACACA_site3831] | 10.6 ± 0.69 |
| TTATATTTATATATTTGTACGTATGTATATAATTCA [XGTACX_site2993] | 11.4 ± 0.97 |
| ATATCGAAAATTTGGTGTACATTTTTATTTGTTCAA [XGTACX_site3094] | 11.5 ± 0.93 |
| GTATTATATTTCAACTGTACGTAAAACTATTAAAAT [XGTACX_site3679] | 11.7 ± 1.1 |
| TTTTTTATTTTTTGTTATATTTATAATAATTTATGA [XGTACX_negctrl_site260] | 9.58 ± 0.071 |
| TATATATATATATATAGTACGCACACATAGTTGCAA [XGTACX_site5875] | 11.1 ± 0.67 |
| TTTGTGTGTACGCGTGTGCACATTTTTTTTTTTTTT | 11.7 ± 0.92 |
| TTTTATAAATATTTTTGTACACATTTAAATATTATT [XGTACX_site4973] | 11.3 ± 0.59 |
| GAATAATATGGACATACACACATATACATACATATA [CACACA_site2114] | 10.9 ± 0.51 |
| ATAGCACATTTTTAAGCACACGTTTATTATATATAT [CACACA_site6084] | 10.3 ± 0.24 |
| TTAAATGAAAAAATATGTACGTATAATAAGAAATAT [XGTACX_site6619] | 11.6 ± 0.87 |
| GCATTCATTTTTAATACACACAAAAAAAAAATAAAA [CACACA_site2408] | 10.2 ± 0.42 |
